The values that follow come from paper PMC4336329 (PLoS ONE, 2015).

Structures are written as SMILES. About 14,000 (4.5%) of roughly 310,000 compounds showed an effect of 50% or more. Effects have a minus sign here. The sample holds strong results, similar compounds and a random draw of the others, so the mix is not that of the screen.
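Also: peak tail current of the secondary pulse compared with the same well before compound.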

In this experiment the target is human ether-à-go-go-related gene (hERG) potassium channel (human, UniProt Q12809). The experiment is described as follows: primary screen, population patch clamp on CHO cells stably expressing hERG; higher = less effect of the substance.
human ether-à-go-go-related gene (hERG) potassium channel, sequence (Q12809 whole entry, looked up): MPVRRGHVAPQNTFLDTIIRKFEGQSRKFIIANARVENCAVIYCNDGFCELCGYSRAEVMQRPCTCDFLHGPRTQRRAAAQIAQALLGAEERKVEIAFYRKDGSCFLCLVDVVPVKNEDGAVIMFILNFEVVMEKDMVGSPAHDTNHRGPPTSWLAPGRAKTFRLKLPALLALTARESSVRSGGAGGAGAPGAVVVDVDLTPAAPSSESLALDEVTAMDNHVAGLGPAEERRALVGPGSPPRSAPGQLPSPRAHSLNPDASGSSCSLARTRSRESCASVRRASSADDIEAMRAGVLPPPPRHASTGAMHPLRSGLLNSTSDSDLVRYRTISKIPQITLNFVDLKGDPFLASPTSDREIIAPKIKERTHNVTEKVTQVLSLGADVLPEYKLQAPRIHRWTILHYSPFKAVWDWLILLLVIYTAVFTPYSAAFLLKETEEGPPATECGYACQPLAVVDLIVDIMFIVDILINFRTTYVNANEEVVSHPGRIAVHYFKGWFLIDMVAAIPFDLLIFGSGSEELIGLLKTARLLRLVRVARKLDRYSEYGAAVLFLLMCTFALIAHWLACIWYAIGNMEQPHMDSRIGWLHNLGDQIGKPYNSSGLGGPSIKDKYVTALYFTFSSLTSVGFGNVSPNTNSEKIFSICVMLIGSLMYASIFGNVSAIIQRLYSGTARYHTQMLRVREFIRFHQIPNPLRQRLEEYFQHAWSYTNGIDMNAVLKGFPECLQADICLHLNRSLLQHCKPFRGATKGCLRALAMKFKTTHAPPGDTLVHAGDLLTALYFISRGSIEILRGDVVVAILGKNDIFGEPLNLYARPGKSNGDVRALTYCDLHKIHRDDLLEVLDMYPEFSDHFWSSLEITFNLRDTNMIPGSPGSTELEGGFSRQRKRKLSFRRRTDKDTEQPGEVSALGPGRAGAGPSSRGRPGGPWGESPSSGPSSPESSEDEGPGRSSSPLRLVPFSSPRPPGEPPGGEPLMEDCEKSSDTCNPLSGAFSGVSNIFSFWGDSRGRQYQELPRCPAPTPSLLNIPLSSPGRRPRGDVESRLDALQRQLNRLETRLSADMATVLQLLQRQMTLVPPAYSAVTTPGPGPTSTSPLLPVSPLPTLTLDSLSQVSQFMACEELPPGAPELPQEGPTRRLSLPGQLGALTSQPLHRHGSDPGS
`CCN1C(=O)N[C@@H](c2cccc(C(F)(F)F)c2)[C@@H](C(=O)OC)[C@H]1C`: the “hERG current change (%, negative = inhibition) at 10uM” value is -19%.
Consider `COc1ccc(C2=CSC3=NCCN23)cc1Cl`, for which the “hERG current change (%, negative = inhibition) at 10uM” value is -2.92%.
As to `CC(C)C(=O)N1CCN(c2ccc(NC(=O)c3ccc(Br)o3)cc2)CC1`, the “hERG current change (%, negative = inhibition) at 10uM” value came to -0.0806%.
As for `CCOC(=O)N1CCN(C(=O)c2nc3ccccc3s2)CC1`, the “hERG current change (%, negative = inhibition) at 10uM” value amounted to -0.815%.
Consider `CC(C)(C)Nc1nc(NN)nc(NC(C)(C)C)n1`, for which the “hERG current change (%, negative = inhibition) at 10uM” value is 11.8%.
In the case of `Cc1cc(C)n(-c2nc(C)nc(NCc3ccccc3)n2)n1`, the “hERG current change (%, negative = inhibition) at 10uM” value is -86.9%.
The result for `CS(=O)(=O)Nc1ccc(S(=O)(=O)N2CCCCCC2)cc1` reads -65.4%.
With `CCN(CC)C(=O)Cn1cc(C(=O)C(=O)N2CCN(c3ccccc3)CC2)c2ccccc21`, the “hERG current change (%, negative = inhibition) at 10uM” value is -0.908%.
For the compound `CCS(=O)(=O)N1CCC(C(=O)NCc2cccnc2)CC1`, the “hERG current change (%, negative = inhibition) at 10uM” value stood at -11.7%.
For `COC(=O)c1sccc1NC(=O)Nc1ccccc1F`, the “hERG current change (%, negative = inhibition) at 10uM” value is recorded as 13.4%.
The value for `c1cnc(Sc2ccc3nnnn3n2)nc1` was -56.4%.
Regarding `COc1ccc(NC(=O)c2cc(-c3ccc(C)o3)nc3ccccc23)c(OC)c1`, the “hERG current change (%, negative = inhibition) at 10uM” value was found to be 14.9%.
The value for `O=C(COc1ccccc1)Nc1ccc(N2CCN(C(=O)c3ccco3)CC2)cc1` was -53%; that for `COc1cccc(CNC(=O)CCNC(=O)c2ccc(Br)o2)c1` was 11.2%; that for `COc1ccc(OC)c(C(c2nnnn2C2CCCC2)N2CCc3ccccc3C2)c1` (stereo not drawn) was -11.1%.
The value for `COc1ccc(CC(=O)NNC(=O)COc2ccc(Cl)cc2C)cc1S(=O)(=O)N1CCOCC1` was -36.1%.
With `CC(C)Cc1ccc(CN2CCCC(NC(=O)c3ccnn3C)C2)cc1` (stereo not drawn), the “hERG current change (%, negative = inhibition) at 10uM” value was -68.7%.
In the case of `COc1ccccc1C(=O)Oc1ccc(N2C(=O)CCC2=O)cc1`, the “hERG current change (%, negative = inhibition) at 10uM” value is -0.543%.
As to `COc1ccc(OC)c(/C=C/C(=O)Oc2ccc(C(C)=O)cc2)c1`, the “hERG current change (%, negative = inhibition) at 10uM” value worked out at 13.8%.
The result for `Cc1ccc(NC(=O)CSCC(=O)N2CCN(C(=O)c3ccco3)CC2)cc1` reads -21.6%; that for `CCN1CCN(c2nn3c(=O)c4ccccc4nc3c3ccccc23)CC1`, -72.7%.
The result for `CCN(CC)S(=O)(=O)N1CCC(C(=O)NCc2ccc(C)cc2)CC1` reads -16.9%; that for `Cc1ccc(C)c(-n2c(SCC(=O)Nc3nonc3C)nnc2-c2ccoc2C)c1`, -61.2%; that for `CSc1nnc(C)c(/C=C/NOCc2cccc(F)c2)n1`, 4.03%.
In the case of `C=CCn1c(SCC2CCCCO2)nc2sc(CC)cc2c1=O` (stereo not drawn), the “hERG current change (%, negative = inhibition) at 10uM” value is -2.19%.
Regarding `COc1ccc(NC(=O)CSCC(=O)N2CCN(C(=O)c3ccco3)CC2)cc1`, the “hERG current change (%, negative = inhibition) at 10uM” value is reported as -55.1%.
Regarding `CCC1(c2ccccc2)NC(=O)N(CC(=O)Nc2ccccc2C(=O)NC2CC2)C1=O` (stereo not drawn), the “hERG current change (%, negative = inhibition) at 10uM” value is -7.31%.
Consider `Cl.Fc1ccc(C(c2nnnn2C2CCCC2)N2CCN(Cc3ccncc3)CC2)cc1` (stereo not drawn), for which the “hERG current change (%, negative = inhibition) at 10uM” value is -24.8%.
As to `Cc1cc(Cl)c2oc(C(=O)N(C)CCCCN3CCOCC3)c(C)c2c1`, the “hERG current change (%, negative = inhibition) at 10uM” value is given as -46%.
In the case of `Fc1ccc(-n2c(Cc3ccccc3)nnc2SCc2nc(-c3ccc(Cl)cc3)no2)cc1`, the “hERG current change (%, negative = inhibition) at 10uM” value came to -1.6%.
The result for `CN(C)S(=O)(=O)c1cccc(NC(=O)Cn2cc(C(F)(F)F)cc(Cl)c2=O)c1` reads 3.98%; that for `CNC(=O)c1nnc(Cc2ccc(F)cc2)o1`, 9.51%.
As for `CCOC(=O)N1CCC(NC(=O)CS(=O)(=O)Cc2nc(-c3cccc(Cl)c3)oc2C)CC1`, the “hERG current change (%, negative = inhibition) at 10uM” value is reported as -18.3%.
In the case of `CN1CCN(c2nc(-c3cccnc3)nc3ccccc23)CC1`, the “hERG current change (%, negative = inhibition) at 10uM” value is given as -48.5%.
Turning to `CCOC(=O)c1cn2nc(Oc3ccccc3)ccc2n1`, the “hERG current change (%, negative = inhibition) at 10uM” value was found to be -12.8%.
Turning to `COC(=O)c1n[nH]n(-c2ccc(F)c(Cl)c2)c1=O`, the “hERG current change (%, negative = inhibition) at 10uM” value amounted to 9.84%.
As to `CCOC(=O)c1c(NC(=O)CC)sc2c1CCN(Cc1ccccc1)C2.Cl`, the “hERG current change (%, negative = inhibition) at 10uM” value is on record as -14.5%.
Take `O=c1c2cc(NC(=S)N3CCC(N4CCCCC4)CC3)ccc2nc2n1CCCCC2`: the “hERG current change (%, negative = inhibition) at 10uM” value was -3.94%.
On to `Cc1ccc(S(=O)(=O)N2CCN(C3CC(=O)N(CCc4ccccc4)C3=O)CC2)cc1C` (stereo not drawn), for which the “hERG current change (%, negative = inhibition) at 10uM” value is listed as -27.7%.
On to `COc1ccc(C2/C(=C(/O)c3ccc(C)cc3)C(=O)C(=O)N2CC2CCCO2)cc1OC` (stereo not drawn), for which the “hERG current change (%, negative = inhibition) at 10uM” value is 20.8%.
As to `O=C(c1ccc(-n2cnnn2)cc1)N1CCCCC1`, the “hERG current change (%, negative = inhibition) at 10uM” value turned out to be -24.1%.
For the compound `CCc1c(C)n([O-])c2c([n+]1=O)CCC2`, the “hERG current change (%, negative = inhibition) at 10uM” value is reported as 13.1%.
Take `CCCCS(=O)(=O)Nc1ccc(Cc2ccncc2)cc1`: the “hERG current change (%, negative = inhibition) at 10uM” value is given as -50.2%.
Turning to `OCCNCCCCOc1ccc(F)cc1`, the “hERG current change (%, negative = inhibition) at 10uM” value is given as 4.18%.
Regarding `COc1cc(NC(=O)Cc2ccc(F)cc2)cc(OC)c1OC`, the “hERG current change (%, negative = inhibition) at 10uM” value is 16.2%.
For `O=C(CSc1nnnn1-c1ccccc1)NCC1(N2CCCCC2)CCCCC1`, the “hERG current change (%, negative = inhibition) at 10uM” value is given as -62.3%.
As for `CCOC(=O)N1CCN(C(=O)/C(=C/c2ccc(Cl)cc2)NC(=O)c2ccccc2)CC1`, the “hERG current change (%, negative = inhibition) at 10uM” value was -74.7%.
For `O=c1c2oc3ccccc3c2ncn1Cc1ccc(Cl)cc1`, the “hERG current change (%, negative = inhibition) at 10uM” value is recorded as 11.7%.
Turning to `NC1=NC(=O)/C(=C/c2ccccc2OS(=O)(=O)c2ccccc2)S1`, the “hERG current change (%, negative = inhibition) at 10uM” value is given as 5.2%.
The value for `COc1ccc(-c2[nH]n(-c3ccc([N+](=O)[O-])cc3)c(=O)c2C=NCc2ccncc2)cc1` was -3.44%; that for `CCOc1ccc(CN(C)C(C)C(=O)NCCc2ccc(F)cc2)cc1` (stereo not drawn) was -71.5%; that for `O=C(c1cc(Cl)nc2ccccc12)N1CCN(Cc2ccc3c(c2)OCO3)CC1` was -37.9%.
Turning to `CCCOc1ccc(N2CC(C(=O)Nc3ccc(N4CCOCC4)cc3)CC2=O)cc1` (stereo not drawn), the “hERG current change (%, negative = inhibition) at 10uM” value is 36%.
As to `Cc1cccc(NC(=O)CN2CCN(C(=O)c3c(C)nn(Cc4ccccc4)c3C)CC2)c1C`, the “hERG current change (%, negative = inhibition) at 10uM” value amounted to -20.4%.
Take `COc1ccc(OCc2nc(N)nc(Nc3ccccc3)n2)cc1`: the “hERG current change (%, negative = inhibition) at 10uM” value was determined as -4.98%.
In the case of `Cn1c(CSCc2ccc(F)cc2)nnc1SCC(=O)N1CCN(c2ccccc2)CC1`, the “hERG current change (%, negative = inhibition) at 10uM” value is reported as -70.7%.
The value for `CC(C)C(=O)NC(=S)Nc1ccccc1N1CCN(C(=O)c2ccc(Cl)cc2)CC1` was -3.55%; that for `CCOC(=O)C1=C(c2ccccc2)N=C2SCC(=O)N2C1c1ccc(OCC)c(OCC)c1` (stereo not drawn) was 6.45%; that for `O=C1c2ccccc2C(=O)N1CCCCN(C(=O)c1ccc([N+](=O)[O-])cc1)c1ccc(Cl)cc1` was -3.93%.
For `O=C(c1ccc2c(Cl)c3c(nc2c1)CCCC3)N1CCC(N2CCCCC2)CC1`, the “hERG current change (%, negative = inhibition) at 10uM” value was -46%.
On to `COc1cccc(NC(=O)CSc2nnc(-c3ccoc3C)n2CC2CCCO2)c1` (stereo not drawn), for which the “hERG current change (%, negative = inhibition) at 10uM” value was determined as -1.09%.
As to `CCOC(=O)N1CCN(C(=O)CCC2CCCC2)CC1`, the “hERG current change (%, negative = inhibition) at 10uM” value is 9.89%.
For the compound `CC(C)N(CCCNC(=O)C1CCN(C(=O)c2cc3sccc3n2C)CC1)Cc1ccccc1`, the “hERG current change (%, negative = inhibition) at 10uM” value is -23.2%.
For `C#Cc1ccc([C@@H]2C=C(C(=O)NC3CC3)O[C@H](OCC)[C@H]2CCCO)cc1`, the “hERG current change (%, negative = inhibition) at 10uM” value is given as -35.2%.
For `CCOc1ccc(N2C(=O)CC(NCC3CCCO3)C2=O)cc1` (stereo not drawn), the “hERG current change (%, negative = inhibition) at 10uM” value is on record as 2.22%.
For `COc1ccccc1N1CCN(C(=O)c2cccc(S(=O)(=O)N3CCCCCC3)c2)CC1`, the “hERG current change (%, negative = inhibition) at 10uM” value is recorded as -77%.
With `N#C/C(=N\Nc1cccc(C(F)(F)F)c1)C(=O)c1ccsc1`, the “hERG current change (%, negative = inhibition) at 10uM” value is reported as 11.3%.
Regarding `CC(NC(=O)c1ccco1)C12CC3CC(CC(C3)C1)C2` (stereo not drawn), the “hERG current change (%, negative = inhibition) at 10uM” value is recorded as -50.1%.
In the case of `Cn1c(CCN2CCCCC2)nc2cc(NC(=O)C3CCCCC3)ccc21`, the “hERG current change (%, negative = inhibition) at 10uM” value was -60.2%.
As for `O=C(CN1C(=O)c2ccc([N+](=O)[O-])cc2C1=O)NC1CCCCCC1`, the “hERG current change (%, negative = inhibition) at 10uM” value is listed as 1.09%.
As for `Cc1ccccc1CC(=O)Nc1ccc2c(c1)CCC2`, the “hERG current change (%, negative = inhibition) at 10uM” value is given as 18.3%.
As for `CC1Cc2ccccc2N1C(=O)CSc1nn2c(=O)c(C(C)(C)C)nnc2s1` (stereo not drawn), the “hERG current change (%, negative = inhibition) at 10uM” value was 0.00368%.
As to `Oc1cc2c(cc1CN1CCc3ccccc3C1)OCO2`, the “hERG current change (%, negative = inhibition) at 10uM” value is recorded as -0.697%.
In the case of `CCOC(=O)C1=C(COC(=O)c2ncc(Cl)c(Cl)c2Cl)NC(=O)NC1C` (stereo not drawn), the “hERG current change (%, negative = inhibition) at 10uM” value is on record as -60.6%.
As for `CC(NC(=O)COC(=O)c1ccc(CO)cc1)C1CC2CCC1C2` (stereo not drawn), the “hERG current change (%, negative = inhibition) at 10uM” value was 7.65%.
As for `N/C(=N\OS(=O)(=O)c1ccc2ccccc2c1)c1cccnc1`, the “hERG current change (%, negative = inhibition) at 10uM” value was 5.24%.
The result for `COc1ccc(C(=O)/C=C/c2cccc(OCc3ccccc3)c2)cc1CSCC(=O)O` reads 7.09%; that for `O=C(O)c1ccccc1C(=O)N1N=C(c2ccccc2)CC1c1ccccc1O` (stereo not drawn), 6.81%; that for `COc1ccc(C(=O)Cn2nc(CNc3ccc(Br)cc3)[n+]3c2CCCCC3)cc1.[Br-]`, 15.4%.
With `Cc1ccc(-c2c[n+]3c(n2-c2ccccc2)CCC3)cc1.[Br-]`, the “hERG current change (%, negative = inhibition) at 10uM” value was -48.9%.
Take `COc1ccccc1C(=O)NCC(=O)Nc1ccccc1`: the “hERG current change (%, negative = inhibition) at 10uM” value is on record as 5.97%.
In the case of `COc1cccc(CN2CCC(C(=O)N3CCN(Cc4ccc5c(c4)OCO5)CC3)CC2)c1`, the “hERG current change (%, negative = inhibition) at 10uM” value is on record as -19.8%.
Take `CCN(CC)CCCNC(=O)c1sc2ncn(CC(=O)Nc3ccc(C)c(Cl)c3)c(=O)c2c1C`: the “hERG current change (%, negative = inhibition) at 10uM” value stood at -13%.
In the case of `Cc1cc(OCCOCCNC(C)C)cc(C)c1Cl.O=C(O)C(=O)O`, the “hERG current change (%, negative = inhibition) at 10uM” value is reported as -47.3%.
The value for `CCOc1ccc(CC2CC(=O)NC2=O)cc1` (stereo not drawn) was 12.5%; that for `COc1ccc(C(CC(=O)N2CCC3(CC2)OCCO3)NS(=O)(=O)c2ccc(OC)cc2)cc1` (stereo not drawn) was 7.14%.
The value for `CCn1nnc(NC(=O)Cc2ccc(Cl)cc2)n1` was 3.52%.
